Here are results for eight compounds from PubChem BioAssay (NCI).

The nature of this assay: NCI Yeast Anticancer Drug Screen. Data for the mlh1 strain (AID 171).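 Also: 0% = growth of vehicle-treated control cultures of the same strain.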 Conditions: S. cerevisiae mlh1 strain growth inhibition, active compounds read high. How it is done:
Growth inhibition of yeast strains with defined genetic alterations is measured as a screen for potential anti-cancer activity. Selected strains with alterations in DNA damage repair or cell cycle control were exposed to compounds and growth inhibition was measured relative to vehicle treated controls. The strain used in this assay is mlh1

The panel holds about 79,000 compounds, 15% with a hit somewhere; the sample as a whole holds those more often. Activity calls are given as the source filed them. Rule as the data show it: active = growth inhibition above about 70%; inactive = the rest.

`COc1ccc(C(=O)C(CN(C)C)CN(C)C)cc1`: the growth inhibition reads like this: (at 1.2 µM) -32% (inactive); (at 3.7 µM) -15% (inactive); (at 11.0 µM) -13% (inactive); (at 33.0 µM) 4% (inactive); (at 100.0 µM) 74% (active).

With `Cc1cc(N(CCOS(C)(=O)=O)CCOS(C)(=O)=O)ccc1C=Nc1ccc(-c2nc(Cc3ccccc3)sc2C)cc1`, the growth inhibition (at 1.2 µM) was -32% (inactive); the growth inhibition (at 3.7 µM) is -15% (inactive); the growth inhibition (at 11.0 µM) was 46% (inactive); the growth inhibition (at 33.0 µM) is 92% (active); the growth inhibition (at 100.0 µM) was 97% (active).

As to `CCOC(=O)c1cc([N+](=O)[O-])c(Sc2ncnc3nc[nH]c23)c([N+](=O)[O-])c1`, the growth inhibition was -28% (inactive) (at 1.2 µM); -23% (inactive) (at 3.7 µM); 50% (inactive) (at 11.0 µM); 90% (active) (at 33.0 µM); 90% (active) (at 100.0 µM).

In the case of `Nc1nc2ccc(NCc3ccc(C(=O)NC(CCC(=O)O)C(=O)O)cc3)cc2c(=O)[nH]1` (stereo not given), the growth inhibition is, setting by setting: (at 1.2 µM) -5% (inactive); (at 3.7 µM) 2% (inactive); (at 11.0 µM) 0% (inactive); (at 33.0 µM) 11% (inactive); (at 100.0 µM) 39% (inactive).

For `COc1ccc2[nH]cc([C@@H]3C4CCC(C4)[C@H]3NCc3cccc(CN[C@H]4C5CCC(C5)[C@@H]4c4c[nH]c5ccc(OC)cc45)c3)c2c1`, the growth inhibition was -68% (inactive) (at 1.2 µM); -64% (inactive) (at 3.7 µM); -60% (inactive) (at 11.0 µM); 61% (inactive) (at 33.0 µM); 97% (active) (at 100.0 µM).

Regarding `CNC(=O)OCc1c(COC(=O)NC)c(-c2ccc(Cl)c(Cl)c2)n2c1SCC2`, the growth inhibition (at 1.2 µM) was -1% (inactive); the growth inhibition (at 3.7 µM) was -2% (inactive); the growth inhibition (at 11.0 µM) is -3% (inactive); the growth inhibition (at 33.0 µM) was -2% (inactive); the growth inhibition (at 100.0 µM) is 44% (inactive).

As for `CCOC1=C/C(=N\Nc2ccc([N+](=O)[O-])cc2)CCC1`, the growth inhibition (at 1.2 µM) was 0% (inactive); the growth inhibition (at 3.7 µM) is 5% (inactive); the growth inhibition (at 11.0 µM) was 11% (inactive); the growth inhibition (at 33.0 µM) was 17% (inactive); the growth inhibition (at 100.0 µM) was 7% (inactive).

In the case of `NNC(=O)CCc1cc2ccccc2c2ccccc12`, the growth inhibition runs as follows: (at 1.2 µM) -13% (inactive); (at 3.7 µM) -6% (inactive); (at 11.0 µM) -3% (inactive); (at 33.0 µM) 38% (inactive); (at 100.0 µM) 99% (active).
